A short description of assay [1]: antimalarial activity against Dd2 strain (AID 2302;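 active means growth inhibition above 50% at the single 2 µM test dose, taken to imply half-maximal potency below 2 µM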;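 further: 0% = DMSO untreated growth and 100% = chloroquine plus artemisinin killed control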). The note with it: P. falciparum Dd2 in RBCs, LDH growth readout, 72 h; at 2 µM; stronger effect = higher value.
A short description of assay [2]: HepG2 cytotoxicity, primary screen, cytotoxicity control for P. falciparum antimalarial project, cell-based, ATP luminescence (AID 2303;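 active means inhibition above 50%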;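 further: 0% = DMSO wells and 100% = digitonin-killed cells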). The conditions noted are these: HepG2 viability, 24-48 h, at 10 µM, stronger effect = higher value.
Assay [3] addresses L-lactate dehydrogenase (Plasmodium falciparum (isolate CDC / Honduras)) (UniProt Q27743). The experiment in a line: PfLDH activity inhibition – cell lysate, 3D7 strain, counter-screen for P. falciparum growth inhibition project (AID 2304).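 Further: 0% = vehicle and 100% = reference inhibitor.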 The note with it: P. falciparum 3D7 crude extract, LDH APAD/NBT absorbance; at 2 µM; stronger effect = higher value. (In general: The purpose of a counterscreen is to sort out artefacts and off-target activity.)

Assay [4] in a line: inhibition of 3D7 malaria parasite growth – strain 3D7 (AID 2306).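 Further: 0% = DMSO wells and 100% = chloroquine plus artemisinin control wells.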 The conditions noted are these: P. falciparum 3D7 erythrocytic growth, LDH absorbance, 72 h; at 2 µM; stronger effect = higher value.
Assay [5] deals with Calcium-dependent protein kinase 1 (Plasmodium falciparum (isolate 3D7)) (UniProt P62344). The experiment in a line: PfCDPK1 kinase inhibitors, biochemical, TCAMS library (AID 1159585; cut-off not given, nearly all actives have IC50 up to about 0.98 µM;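 further: inhibitors leave more ATP so luminescence rises with inhibition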). The conditions noted are these: recombinant PfCDPK1, Kinase-Glo ATP depletion luminescence. On the technique in general: Kinase-Glo measures the ATP left after a reaction by luminescence.
Chain of Calcium-dependent protein kinase 1 (Plasmodium falciparum (isolate 3D7)) (P62344 whole entry, looked up): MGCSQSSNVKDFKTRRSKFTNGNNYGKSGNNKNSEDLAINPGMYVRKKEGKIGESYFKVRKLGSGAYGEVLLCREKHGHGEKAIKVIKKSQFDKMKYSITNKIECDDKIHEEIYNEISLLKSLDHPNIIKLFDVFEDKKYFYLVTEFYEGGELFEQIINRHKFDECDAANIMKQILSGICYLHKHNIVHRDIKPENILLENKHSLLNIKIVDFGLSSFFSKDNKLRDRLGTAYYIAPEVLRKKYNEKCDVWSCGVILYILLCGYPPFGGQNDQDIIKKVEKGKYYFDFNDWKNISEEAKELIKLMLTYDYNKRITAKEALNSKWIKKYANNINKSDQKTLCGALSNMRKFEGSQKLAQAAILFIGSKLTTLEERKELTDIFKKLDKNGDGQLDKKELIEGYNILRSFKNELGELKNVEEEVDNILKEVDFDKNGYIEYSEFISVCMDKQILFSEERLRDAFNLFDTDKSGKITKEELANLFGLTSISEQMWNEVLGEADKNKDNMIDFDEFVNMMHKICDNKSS
Assay [6] addresses Plasmodium falciparum protein kinase 6 (PK6, PF3D7_1337100) (UniProt Q8IDW1). The assay can be described thus: PfPK6 kinase inhibitors, biochemical, TCAMS library (AID 1159586). The note with it: recombinant PfPK6, Kinase-Glo ATP depletion luminescence.
The target of assay [7] is Protein kinase 7 (PK7), Plasmodium falciparum 3D7 (PF3D7_0213400) (UniProt Q7YTF7). The assay can be described thus: inhibition of Plasmodium PK7 catalytic activity – biochemical, TCAMS antimalarial set, Kinase-Glo luminescence (AID 1159587). The note with it: recombinant PfPK7, Kinase-Glo ATP depletion luminescence.
Chain of Protein kinase 7 (PK7), Plasmodium falciparum 3D7 (PF3D7_0213400) (Q7YTF7 1-343): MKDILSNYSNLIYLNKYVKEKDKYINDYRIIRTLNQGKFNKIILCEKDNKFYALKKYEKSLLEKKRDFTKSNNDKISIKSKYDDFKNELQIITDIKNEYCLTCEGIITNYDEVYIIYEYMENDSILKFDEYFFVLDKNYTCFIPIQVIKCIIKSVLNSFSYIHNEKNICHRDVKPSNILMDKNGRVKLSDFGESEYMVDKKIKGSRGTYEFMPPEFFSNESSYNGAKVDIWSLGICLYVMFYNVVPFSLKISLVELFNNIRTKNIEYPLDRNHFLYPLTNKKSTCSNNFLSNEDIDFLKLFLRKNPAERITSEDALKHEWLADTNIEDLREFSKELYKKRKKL
Assay [8] deals with Calcium-dependent protein kinase 4 (Plasmodium falciparum (isolate 3D7)) (UniProt Q8IBS5). The experiment in a line: PfCDPK4 kinase inhibitors, biochemical, TCAMS library (AID 1159588; cut-off not given, nearly all actives have IC50 up to about 0.91 µM). The note with it: recombinant PfCDPK4, Kinase-Glo ATP depletion luminescence.
Chain of Calcium-dependent protein kinase 4 (Plasmodium falciparum (isolate 3D7)) (Q8IBS5 whole entry, looked up): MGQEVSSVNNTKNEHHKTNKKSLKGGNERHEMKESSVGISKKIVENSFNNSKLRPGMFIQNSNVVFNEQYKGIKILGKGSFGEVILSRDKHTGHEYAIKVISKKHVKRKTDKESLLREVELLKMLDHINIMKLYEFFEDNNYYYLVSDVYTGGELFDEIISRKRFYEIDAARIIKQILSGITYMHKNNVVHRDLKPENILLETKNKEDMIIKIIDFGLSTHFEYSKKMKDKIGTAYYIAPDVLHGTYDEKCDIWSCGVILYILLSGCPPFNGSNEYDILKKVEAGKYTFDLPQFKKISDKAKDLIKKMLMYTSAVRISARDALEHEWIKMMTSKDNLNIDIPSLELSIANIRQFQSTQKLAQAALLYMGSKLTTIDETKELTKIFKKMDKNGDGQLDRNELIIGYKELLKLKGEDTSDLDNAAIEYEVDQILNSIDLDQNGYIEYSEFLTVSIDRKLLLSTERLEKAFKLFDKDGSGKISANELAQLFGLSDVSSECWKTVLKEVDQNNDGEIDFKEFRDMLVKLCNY

The source of these data is PubChem BioAssay.

Unmarked numbers belong to inactive results. For part of these data: Measured potencies and affinities stand elsewhere. Activity calls are given as the source filed them. Unless noted, how the calls were made is not given here.

Chain of Plasmodium falciparum protein kinase 6 (PK6, PF3D7_1337100) (Q8IDW1 1-305): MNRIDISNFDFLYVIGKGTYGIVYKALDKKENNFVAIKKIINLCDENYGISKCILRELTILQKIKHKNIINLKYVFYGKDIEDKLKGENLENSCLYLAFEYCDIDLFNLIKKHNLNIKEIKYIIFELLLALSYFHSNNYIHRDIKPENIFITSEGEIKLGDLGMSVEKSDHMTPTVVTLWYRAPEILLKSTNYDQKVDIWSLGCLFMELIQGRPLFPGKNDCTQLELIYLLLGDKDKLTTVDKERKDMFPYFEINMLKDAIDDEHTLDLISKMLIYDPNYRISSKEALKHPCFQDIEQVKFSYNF
Chain of L-lactate dehydrogenase (Plasmodium falciparum (isolate CDC / Honduras)) (Q27743 whole entry, looked up): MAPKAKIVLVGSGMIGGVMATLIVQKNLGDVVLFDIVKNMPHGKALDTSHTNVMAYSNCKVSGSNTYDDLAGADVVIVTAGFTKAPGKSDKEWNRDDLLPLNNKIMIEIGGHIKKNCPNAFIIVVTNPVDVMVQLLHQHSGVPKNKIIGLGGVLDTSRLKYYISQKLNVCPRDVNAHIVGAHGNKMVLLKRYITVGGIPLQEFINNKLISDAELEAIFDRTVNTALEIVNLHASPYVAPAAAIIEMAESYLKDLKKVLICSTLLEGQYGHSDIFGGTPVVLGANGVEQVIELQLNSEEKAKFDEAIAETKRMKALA

A word on the inhibition: it is the relative decrease from the control value, in per cent. In the case of `O=C(NCC(CCN1CCC(c2c[nH]c3ccccc23)CC1)c1ccccc1)Nc1ccc(Cl)c(Cl)c1` (centres undefined), the growth inhibition was 53% (active) in assay [1] and 101% (active) in assay [4]. For the same compound, the inhibition in assay [2] is 46%; in assay [3], 5%. Moreover, the result in assay [5], in assay [6], in assay [7] and in assay [8] was inactive.
As for `O=C(Nc1cccc(-c2cccc(-c3nc4ccc(F)cc4[nH]3)c2)c1)c1csnn1`, the growth inhibition in assay [1] was 29%; in assay [4], 95% (active). Further, the inhibition in assay [2] is 23%; in assay [3], -4%. For the same compound, the outcome in assay [5], in assay [6], in assay [7] and in assay [8] was inactive.
As for `COc1cccc(-c2nn(C)c3sc(C(=O)NCCN4CCN(c5ccccc5F)CC4)cc23)c1`, the growth inhibition is 40% in assay [1] and 85% (active) in assay [4]. Also, the inhibition in assay [2] was 9%; in assay [3], -5%. The result in assay [5], in assay [6], in assay [7] and in assay [8] was inactive.
Consider `O=C(NCc1ccc(C(=O)NCc2cccc3ccccc23)cc1)c1ccc(O)c(-c2ccc(Cl)c(Cl)c2)c1`, for which the figures for the growth inhibition in assay [1] and in assay [4] were 31% and 100% (active), respectively. Moreover, the inhibition is -10% in assay [2] and -2% in assay [3]. For the same compound, the outcome in assay [5], in assay [6], in assay [7] and in assay [8] was inactive.
On to `CCN(CC)CCN(Cc1ccc(-c2ccc(C(F)(F)F)cc2)nc1)C(=O)Cn1c(SCc2ccc(F)cc2)nc(=O)c2sccc21`, for which the growth inhibition in assay [1] is 66% (active); in assay [4], 96% (active). Further, the figures for the inhibition in assay [2] and in assay [3] were 43% and -2%, respectively. Besides, the outcome in assay [5], in assay [6], in assay [7] and in assay [8] was inactive.
Take `Cc1ccc2[nH]ncc2c1N(CC1CCCCC1)c1ccnc(Nc2ccc(OCC(O)CN3CC=CCC3)cc2)n1` (centres undefined): the results for the growth inhibition in assay [1] and in assay [4] were 79% (active) and 100% (active), respectively. The inhibition is 29% in assay [2] and -4% in assay [3]. The result in assay [5], in assay [6], in assay [7] and in assay [8] was inactive.
Turning to `C=CCn1c(SCc2c(C)noc2C)nc2scc(-c3cccs3)c2c1=O`, the growth inhibition in assay [1] was 34%; in assay [4], 88% (active). The inhibition is 13% in assay [2] and 0% in assay [3]. In addition, the result in assay [5], in assay [6], in assay [7] and in assay [8] was inactive.
As for `NC(=O)c1cccc(C(=O)Nc2cccc(-c3csc(-c4nc5ccccc5[nH]4)c3)c2)c1`, the growth inhibition in assay [1] is 92% (active); in assay [4], 101% (active). In addition, the inhibition in assay [2] was 16%; in assay [3] it was 0%. The outcome in assay [5], in assay [6], in assay [7] and in assay [8] was inactive.
Consider `Fc1ccc2[nH]c3c(NCCCN4CCOCC4)ncnc3c2c1`, for which the growth inhibition in assay [1] was 2%; in assay [4] it was 98% (active). The inhibition in assay [2] was 14%; in assay [3], -4%. Also, the outcome in assay [5], in assay [6], in assay [7] and in assay [8] was inactive.
For the compound `c1cc(CNCC2CCCO2)cc(-c2cccc(-c3nc4ccccc4[nH]3)c2)c1` (centres undefined), the growth inhibition is 7% in assay [1] and 100% (active) in assay [4]. Besides, the inhibition in assay [2] is 15%; in assay [3], 3%. Further, the outcome in assay [5], in assay [6], in assay [7] and in assay [8] was inactive.
`CS(=O)(=O)c1ccc(CCNCc2ccc(-c3ccc(CN(C(=O)c4ccco4)C4CCN(Cc5ccccc5)CC4)cc3)nc2)cc1`: the growth inhibition was 38% in assay [1] and 85% (active) in assay [4]. Besides, the inhibition was 13% in assay [2] and -1% in assay [3]. Also, the result in assay [5], in assay [6], in assay [7] and in assay [8] was inactive.
As to `Nc1nc(N)c2c(ccc3c2ccn3CCCF)n1`, the growth inhibition was 0% in assay [1] and 94% (active) in assay [4]. The inhibition in assay [2] was 61% (active); in assay [3], 0%. Besides, the result in assay [5], in assay [6], in assay [7] and in assay [8] was inactive.
Regarding `O=C(Nc1cccc(CN2CCCN(Cc3ncc[nH]3)CC2)c1)c1ccc(Cl)c(Cl)c1`, the growth inhibition is 16% in assay [1] and 100% (active) in assay [4]. The values for the inhibition in assay [2] and in assay [3] were 8% and 1%, respectively. For the same compound, the outcome in assay [5], in assay [6], in assay [7] and in assay [8] was inactive.
In the case of `Cc1ccc(Nc2nccc(NCC(O)c3cccc(F)c3)n2)cc1` (centres undefined), the growth inhibition was 26% in assay [1] and 95% (active) in assay [4]. In addition, the figures for the inhibition in assay [2] and in assay [3] were 24% and -7%, respectively. For the same compound, the outcome in assay [5], in assay [6], in assay [7] and in assay [8] was inactive.
`CCc1cn2c3c(cc(C(=O)N[C@@H](Cc4cccc(F)c4)[C@H](O)CNC4CC4)cc13)N(C)S(=O)(=O)CC2`: the growth inhibition in assay [1] and in assay [4] was 98% (active) in each case. Moreover, the inhibition was 2% in assay [2] and 1% in assay [3]. The outcome in assay [5], in assay [6], in assay [7] and in assay [8] was inactive.
Regarding `CC(Nc1nncc(-c2cccc(F)c2)n1)c1ccc(F)cc1` (centres undefined), the growth inhibition in assay [1] was 89% (active); in assay [4], 95% (active). The inhibition is 4% in assay [2] and 0% in assay [3]. Also, the outcome in assay [5], in assay [6], in assay [7] and in assay [8] was inactive.
Turning to `Cn1cncc1C(=O)Nc1cccc(-c2ccc(-c3nc4ccc(F)cc4[nH]3)s2)c1`, the growth inhibition in assay [1] is 27%; in assay [4] it was 99% (active). Moreover, the values for the inhibition in assay [2] and in assay [3] were -9% and 1%, respectively. For the same compound, the result in assay [5], in assay [6], in assay [7] and in assay [8] was inactive.
On to `Cc1ccoc1C(=O)Nc1cccc(-c2cccc(-c3nc4ccc(C(F)(F)F)cc4[nH]3)c2)c1`, for which the growth inhibition was 37% in assay [1] and 98% (active) in assay [4]. Besides, the inhibition in assay [2] is 39%; in assay [3], -6%. Moreover, the result in assay [5], in assay [6], in assay [7] and in assay [8] was inactive.
